# Results filed as inconclusive are left out. A call without a number means that no potency is given here. Active and inactive are the calls of the source. Unless noted, the call rests on the fitted dose curve; in most records, active means well fitted curve in the direction sought with a large enough effect; inconclusive means small, poorly fitted or top-dose-only effect, or another doubt; inactive means no such curve, though single readings can be large; an effect the other way counts as inactive or inconclusive.
# Experiments:
# [1] = qHTS profiling of the MIPE4 collection as inhibitors of Plasmodium falciparum (DD2) proliferation (AID 743345; call rule not given here); settings: P. falciparum Dd2 in erythrocytes, SYBR Green DNA, 72 h; at 28.5 µM (top of the series) unless noted
# Outline: (§1)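 Parasite DNA was quantified by SYBR Green I fluorescence (ex 485, em 535 nm) after overnight lysis in saponin/Triton buffer at room temperature. Cultures at 0.3% parasitemia and 2.5% hematocrit were first exposed to compound for 72 h at 37 C; signals were normalised to artemisinin (0.29 uM) and vehicle wells.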
# [2] = qHTS profiling of the MIPE4 collection as inhibitors of Plasmodium falciparum (DD2) proliferation (Rep 2) (AID 743346; call rule not given here); settings: P. falciparum Dd2 in erythrocytes, SYBR Green DNA, 72 h; at 28.5 µM (top of the series) unless noted
# Outline: as §1
# [3] = qHTS profiling of the MIPE4 collection as inhibitors of Plasmodium falciparum (HB3) proliferation (AID 743347; call rule not given here); settings: P. falciparum HB3 in erythrocytes, SYBR Green DNA, 72 h; at 28.5 µM (top of the series) unless noted
# Outline: as §1
# [4] = High-throughput drug toxicity screening in the BPDCN cell line Gen2.2 (AID 1224824; call rule not given here;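 further: cells exposed to compounds for 48 h before reading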); settings: Gen2.2 BPDCN cells; at 45.8 µM (top of the series) unless noted
# Outline: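 CellTiter-Glo luminescence read after 48 h compound exposure at 37 C defines viability; percent activity set with DMSO as 100% and bortezomib (9.2 uM final) as 0%. 500 exponentially growing cells per well, RPMI plus 10% FBS.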
# [5] = High-throughput drug toxicity screening in the BPDCN cell line Cal-1 (AID 1224825; call rule not given here); settings: Cal-1 BPDCN cell viability, qHTS; at 45.8 µM (top of the series) unless noted
# Outline: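 CellTiter-Glo luminescence after 48 h compound exposure; percent activity scaled with DMSO as 100% and bortezomib (9.2 uM final) as 0%. Cal-1 cells seeded at 500/well in RPMI, 10% FBS, no phenol red.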
# [6] = qHTS assay for measurement of the activity of small molecule inhibitors on Zika virus induced Caspase-3 activity in human iPSC derived neural progenitor cells (hNPCs) (AID 1224857); further: nearly all actives have a fitted effect of over 65% in size
# Outline: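 Pretreat hNPCs with compound 1 h; infect ZIKV 2 FFU/cell; 6 h 37 C, 5% CO2; Caspase-Glo 3/7, 30 min RT; luminescence; normalize to no-virus and virus-only wells.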
# [7] = qHTS assay for measurement of the activity of small molecule inhibitors on Zika virus induced Caspase-3 activity in human astrocytoma cells (AID 1224859)
# Outline: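 Human SNB-19 astrocytoma cells in RPMI 1640 with 10% FBS receive compound one hour ahead of Zika virus at 2 FFU/cell. After 6 h infection, caspase-3/7 activity is detected by Caspase-Glo luminescence.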
# [8] = qHTS Screen of the MIPE 4.0 Collection Against Ewings Sarcoma (RDES) (AID 1259252); further: nearly all actives have a fitted effect of over 35% in size; further: potency means the concentration at half of the fitted maximal effect
# Outline: (§2)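 Dose series incubated 48 h with cells in RPMI plus 5% FBS, glutamine and penicillin/streptomycin; cell viability then quantified via CellTiter-Glo.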
# [9] = qHTS Screen of the MIPE 4.0 Collection Against Ewings Sarcoma (TC71) (AID 1259253); further: nearly all actives have a fitted effect of over 40% in size; further: potency means the concentration at half of the fitted maximal effect
# Outline: as §2
# [10] = qHTS Screen of the MIPE 4.0 Collection Against Ewings Sarcoma (EW8) (AID 1259255); further: nearly all actives have a fitted effect of over 35% in size; further: potency means the concentration at half of the fitted maximal effect
# Outline: as §2
# [11] = qHTS Screen of the MIPE 4.0 Collection Against Ewings Sarcoma (TC32) (AID 1259256); further: nearly all actives have a fitted effect of over 45% in size; further: potency means the concentration at half of the fitted maximal effect
# Outline: as §2
# [12] = qHTS assay to identify small molecule inhibitors of chordoma cells - UCH-2 (AID 1259356)
# [13] = qHTS assay to identify small molecule inhibitors of chordoma cells - UCH-1 (AID 1259355); further: nearly all actives have a fitted effect of over 55% in size
# Outline: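 Screening used approved and investigational drugs in 15-point titration against 800 seeded cells per well. A fixed combination of auranofin with camptothecin, doxorubicin, rubitecan and topotecan followed compound addition, and growth was scored by CellTiter-Glo after 48hr.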
# [14] = P-glycoprotein substrates identified in KB-3-1 adenocarcinoma cell line, qHTS therapeutic library screen (AID 1346986); settings: KB-3-1 parental cells viability, CellTiter-Glo, 72 h; at 44.5 µM (top of the series); further: nearly all actives have a fitted effect of over 60% in size
# Outline: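 In 1536-well format, 500 cells/well received pinned compound titrations and were incubated 72 h, 5% CO2. Viability was read by CellTiter-Glo; cytotoxic if AC50 < 10 uM and efficacy >50%.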
SMILES,"parasite growth remaining, % of DMSO control (lower = more inhibition) [1]","parasite growth, % of control (lower = inhibition) [2]","growth, % of control [3]","cell viability, % of control (lower = more cytotoxic) [4]",viability (% of control) [5],Potency [6],Potency [7],Potency [8],Potency [9],Potency [10],Potency [11],Potency [12],Potency [13],outcome [14]
Nc1nc(N)nc(-c2cc(Cl)ccc2Cl)n1,88.9%,128%,97.7%,126%,98%,inactive,inactive,inactive,inactive,inactive,inactive,inactive,,
CN1CCN(c2c(F)cc3c(=O)c(C(=O)O)cn4c3c2OCN4C)CC1,95.5%,77.3%,73.2%,170%,117%,inactive,inactive,inactive,inactive,inactive,inactive,,inactive,inactive
COc1cccc(N(C)C(=S)Oc2ccc3c(c2)CCCC3)n1,82.7%,34.5%,24.4%,245%,76.1%,inactive,inactive,inactive,inactive,inactive,inactive,inactive,inactive,
CCN(C)C(=O)Oc1cccc([C@H](C)N(C)C)c1,17.2%,,,97.8%,73.8%,inactive,inactive,inactive,inactive,inactive,inactive,inactive,inactive,
CC(C(=O)O)c1ccc2c(c1)CC(=O)c1ccccc1S2 (configuration not stated),92.6%,187%,97.8%,113%,19.4%,inactive,inactive,inactive,inactive,inactive,inactive,,,inactive
COc1nc(N)nc2c1ncn2[C@@H]1O[C@H](CO)[C@@H](O)[C@@H]1O,85.4%,37.8%,85.6%,82.2%,78%,inactive,inactive,20.9 µM (active),inactive,inactive,inactive,,inactive,inactive
Cc1cc(NS(=O)(=O)c2ccc(N)cc2)no1,,,,56.5%,82.3%,inactive,inactive,inactive,inactive,inactive,inactive,inactive,inactive,inactive
COc1c(N2CCNC(C)C2)c(F)cc2c(=O)c(C(=O)O)cn(C3CC3)c12 (configuration not stated),11.3%,23.4%,21.7%,111%,78%,inactive,inactive,inactive,inactive,inactive,inactive,inactive,inactive,inactive
O=P(O)(O)C(O)(Cc1cccnc1)P(=O)(O)O,99.5%,80.5%,100%,147%,125%,inactive,inactive,inactive,inactive,inactive,inactive,inactive,,
CC1(C)[C@H](C(=O)O)N2C(=O)C[C@H]2S1(=O)=O,,,,240%,103%,inactive,inactive,inactive,inactive,inactive,inactive,,,
NCCCC(O)(P(=O)(O)O)P(=O)(O)O,107%,114%,117%,169%,97.8%,inactive,inactive,inactive,inactive,inactive,inactive,,inactive,
Cc1ccnc2c1NC(=O)c1cccnc1N2C1CC1,,,,1.63%,7.09%,inactive,inactive,inactive,inactive,inactive,inactive,,inactive,inactive
CN(C)CCc1c[nH]c2ccc(CS(=O)(=O)N3CCCC3)cc12,92.8%,86.7%,70.4%,25%,93.3%,inactive,inactive,inactive,inactive,inactive,inactive,inactive,,
CC[C@H](NC(C)C)[C@H](O)c1ccc(O)c2[nH]c(=O)ccc12,107%,92.5%,96.3%,160%,121%,inactive,inactive,inactive,inactive,inactive,inactive,,inactive,
COC(c1ccccc1)(c1ccccc1)[C@H](Oc1nc(C)cc(C)n1)C(=O)O,102%,81.2%,105%,195%,121%,inactive,inactive,inactive,inactive,inactive,inactive,,,inactive
COc1ccccc1OCC(O)COC(N)=O (configuration not stated),96.9%,142%,,109%,124%,inactive,inactive,inactive,inactive,inactive,inactive,inactive,inactive,
CCCCOc1ccc(CC(=O)NO)cc1,14.7%,16.4%,5.4%,37%,29%,inactive,inactive,6.62 µM (active),7.43 µM (active),10.5 µM (active),5.26 µM (active),inactive,inactive,inactive
CC1=NN(c2ccccc2)C(=O)C1,94.6%,86.2%,103%,112%,99.8%,inactive,inactive,inactive,inactive,inactive,inactive,inactive,inactive,inactive
